Screening data (PubChem BioAssay)
The list is not random: actives were taken first. Their share in the collection is about 1.3%.
ugtP null kill: growth inhibition of S. aureus ugtP deletion strain | S. aureus RN4220 ugtP deletion, OD600 growth, 16 h | growth inhibition, % (no concentration beside the values) | 330,000 tested, 0.54% active | AID 1259309; in the data active = growth inhibition above about 68%
Mtb betalactam: beta-lactam sensitization of Mtb H37Rv; inhibition, % at 25 µM; M. tuberculosis H37Rv growth with meropenem, percent inhibition; 330,000 tested, 0.27% active; AID 434955; call rule not given here;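 note: growth measured after seven days incubation then overnight dye step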
3CLpro inhibitor: SARS-CoV 3CLpro protease inhibition; inhibition, % at 6 µM; P0C6X7; 290,000 tested, 0.14% active; recombinant SARS-CoV 3CLpro, quenched FRET peptide cleavage; in the data active = inhibition above about 12%
Sa RN4220 lethal: S. aureus RN4220 growth inhibition. OD600, 16 h. inhibition, % (concentration not given with the values). 330,000 tested, 0.33% active; in the data active = inhibition above about 85%
CCHFV vOTU inh: CCHFV vOTU protease inhibition. Pep-AMC fluorescence. inhibition, % at 11.5 µM. AID 651958. 370,000 tested, 0.55% active; in the data active = inhibition above about 30%
MazEF act: activators of E. coli MazEF toxin-antitoxin RNase. activation, % at 20 µM. P0AE70. FAM/BHQ RNA-DNA oligo cleavage fluorescence, 5 h. 350,000 tested, 0.32% active; in the data active = activation above about 50%
Target sequence (P0AE70 whole entry, looked up): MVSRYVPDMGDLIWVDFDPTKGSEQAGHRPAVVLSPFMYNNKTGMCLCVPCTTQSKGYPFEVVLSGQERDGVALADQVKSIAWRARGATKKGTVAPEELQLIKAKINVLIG
Each line names hits and unclear results; the compound was inactive in the other large screens.

CCOC(=O)c1c(NC(=O)CSc2nnc(Cc3ccccc3)o2)sc(C)c1C	ugtP null kill 97.8
O=c1cc2c(nn1Cc1ccc(Cl)cc1)-c1ccccc1CC2	CCHFV vOTU inh 33
O=S(=O)(Nc1cccc(-c2nc3cccnc3s2)c1)c1ccc2c(c1)OCCO2	ugtP null kill 93.1
CCNc1nc(NC(C)C)nc(NS(=O)(=O)c2ccc(N)cc2)n1	none
CCOc1ccc(-c2cc(C)[n+](CCc3ccc(OC)c(OC)c3)c(-c3ccc(OCC)cc3)c2)cc1	ugtP null kill 100.4, Sa RN4220 lethal 100.2
COc1cccc(C=NNC(=O)c2cccc([N+](=O)[O-])c2)c1OS(=O)(=O)c1ccc(C)cc1	none (no result: Mtb betalactam, 3CLpro inhibitor, CCHFV vOTU inh, MazEF act)
COC(=O)CC1=C(C(=O)OC)C2(C(=O)N(C)c3ccccc32)C(C#N)=C(N)O1 (configuration not stated)	ugtP null kill 98.2, Sa RN4220 lethal 98.1
COc1cc(C=NNC(=O)CCC(=O)Nc2ccc(C)cc2)ccc1O	none (no result: Mtb betalactam, 3CLpro inhibitor, CCHFV vOTU inh, MazEF act)
CCCCCCC[n+]1ccc(-c2cc[n+](CCCCCCC)cc2)cc1	none
Cc1ccc(-c2nc(N)sc2-c2ccccc2)cc1C	ugtP null kill 95.7, Mtb betalactam inconclusive
COC(=O)C1C[C@@]2(O)C(O)C(O)C(O)CC2N1Cc1ccccc1OS(=O)(=O)c1ccc(C)cc1 (some centres not stated)	none (no result: Mtb betalactam, 3CLpro inhibitor, CCHFV vOTU inh, MazEF act)
COc1ccccc1C(=O)Oc1ccc2c(c1)O/C(=C\c1ccncc1)C2=O	MazEF act 206.3
COc1ccc(OC)c(-c2cc(C(=O)NN=C(C)c3cccnc3)c3ccccc3n2)c1	none (no result: Mtb betalactam, 3CLpro inhibitor, CCHFV vOTU inh, MazEF act)
C(/C=C/c1ccccc1)=NNc1ccc2nncn2n1	none (no result: Mtb betalactam, 3CLpro inhibitor, CCHFV vOTU inh, MazEF act)
CCOc1ccc(NS(=O)(=O)c2ccc(C(=O)NCC(c3ccco3)N3CCCC3)cc2)cc1 (configuration not stated)	MazEF act 52.2 (no result: 3CLpro inhibitor)
CCOc1cc(CNCc2ccncc2)cc(Br)c1OCc1ccc(F)cc1	ugtP null kill 94
Cc1cc(C)c(C#N)c(SCC(=O)c2ccccc2)n1	none
Cn1cncc1C#Cc1ccc2cc(C3(O)CCCCC3)oc(=O)c2c1	MazEF act 76 (no result: 3CLpro inhibitor)
Cc1c(N=Cc2c(O)n(C)c(=O)c3ccccc23)c(=O)n(-c2ccccc2)n1C	MazEF act 300 (no result: CCHFV vOTU inh)
S=C(NN=Cc1ccccc1Cl)Nc1ccccc1	ugtP null kill 91.1 (no result: Mtb betalactam, 3CLpro inhibitor, CCHFV vOTU inh, MazEF act)
Cc1sc(NC(=O)COc2ccccc2)c(C#N)c1C	none
Cc1ccc(C=NNC(=S)Nc2cccc(S(=O)(=O)N(C)C)c2)o1	none (no result: Mtb betalactam, 3CLpro inhibitor, CCHFV vOTU inh, MazEF act)
CC(C)(C)c1cc(CCC(=O)NCCc2ccccn2)cc(C(C)(C)C)c1O	none
Nc1ccc2oc(-c3ccccc3Cl)cc(=O)c2c1O	ugtP null kill 94
NC(CO)C(=O)NNCc1ccc(O)c(O)c1O (configuration not stated)	MazEF act 223 (no result: ugtP null kill, Sa RN4220 lethal)
Fc1ccc(COc2ccc(Br)cc2CNCc2ccncc2)cc1	Mtb betalactam inconclusive
O=C1C=C(NCCc2cc(Br)c(O)c(Br)c2)C(=O)c2ncccc21	CCHFV vOTU inh 108 (no result: ugtP null kill, Mtb betalactam, 3CLpro inhibitor, Sa RN4220 lethal)
COc1ccccc1-c1sc2cc3c(cc2c1C#Cc1cncn1C)OCO3	ugtP null kill 90.4 (no result: 3CLpro inhibitor)
COc1ccc2c(c1)c1nc3ccccc3nc1n2CCCN1C(=O)c2ccccc2C1=O	MazEF act 698
Cc1cccc2[nH]c3c(N4CC=C(c5ccc(F)cc5)CC4)ncnc3c12	ugtP null kill 89
CCN1C(=O)C2CCC3C(=NOC(C)c4cn(C(CO)Cc5ccccc5)nn4)CC(O)C(O)C3C2C1=O (configuration not stated)	none (no result: Mtb betalactam, 3CLpro inhibitor, CCHFV vOTU inh, MazEF act)
C=CCn1cc(C=NNC(=O)c2cc3c(ccc4ccccc43)o2)c2ccccc21	none (no result: Mtb betalactam, 3CLpro inhibitor, CCHFV vOTU inh, MazEF act)
COC(=O)C(C)NC(=S)N1CCN(c2c(F)cc3c(=O)c(C(=O)O)cn(C4CC4)c3c2OC)CC1C (configuration not stated)	ugtP null kill 100, Sa RN4220 lethal 100
CN(C)C=Nc1cc(=O)n(Cc2ccccc2)c(=O)n1C	none (no result: Mtb betalactam, 3CLpro inhibitor, CCHFV vOTU inh, MazEF act)
Cc1ccccc1S(=O)(=O)N1[C@@H](c2ccccc2)C(C(=O)O)=CC[C@H]1c1ccc(Cl)cc1	none (no result: ugtP null kill, 3CLpro inhibitor, Sa RN4220 lethal)
CCOC(=O)c1ccc(CC(=O)c2oc3cc(O)ccc3c2C)o1	MazEF act 66.9
O=C1CCCC(=NNC(=O)c2ccc(COc3cccc4cccnc34)cc2)C1	none (no result: Mtb betalactam, 3CLpro inhibitor, CCHFV vOTU inh, MazEF act)
CC(C)OC(=O)c1nn2c(C(F)(F)F)cc(-c3ccc(Br)o3)nc2c1Br	MazEF act 351
COc1ccc(O)c(-c2cc(-c3cccc(Br)c3)n[nH]2)c1	ugtP null kill 86.0
CC(C)=CCc1c(-c2ccc(O)cc2O)oc2cc3c(c(O)c2c1=O)C=CC(C)(C)O3	ugtP null kill 97, Sa RN4220 lethal 96 (no result: 3CLpro inhibitor, CCHFV vOTU inh)
Cc1sc(NC(=O)COc2cccc(-n3cnnn3)c2)c(C#N)c1C	MazEF act 120
CCOc1cc(/C=C2/SC(=S)NC2=O)ccc1OC(=O)c1ccco1	none (no result: ugtP null kill, Sa RN4220 lethal)
CC(C)(C)C(=O)ON=C(N)COc1cccc(Cl)c1	none (no result: Mtb betalactam, 3CLpro inhibitor, CCHFV vOTU inh, MazEF act)
COc1cc(C=NNC(=O)c2nc3ccccn3c2C)cc(OC)c1O	none (no result: Mtb betalactam, 3CLpro inhibitor, CCHFV vOTU inh, MazEF act)
Cn1nc(C(=O)Nc2cc(Cl)ccc2N2CCCC2)c2ccccc2c1=O	ugtP null kill 99.6, Sa RN4220 lethal 99.6 (no result: 3CLpro inhibitor)
O=C(Oc1cc(=O)oc2c1c(=O)n1c3c(cccc23)CC1)c1ccccc1	ugtP null kill 82.1
Cc1ccc(S(=O)(=O)n2ccc3c(OCCOCCSCC(NC(=O)OC(C)(C)C)C(=O)O)cccc32)cc1 (configuration not stated)	CCHFV vOTU inh 38.4
Cc1cccc(NC2=C/C(=N/S(=O)(=O)c3cccs3)c3ccccc3C2=O)c1	none (no result: ugtP null kill, Sa RN4220 lethal)
CCOc1ccc(NC(=S)NC(=O)c2cnn(CC)c2)c([N+](=O)[O-])c1	ugtP null kill 85 (no result: Mtb betalactam)
COc1ccc(C(=O)NC(=S)Nc2ccccc2N2CCCCC2)cc1[N+](=O)[O-]	ugtP null kill 94.2
CCCCC(=O)NC(=S)Nc1cccc(Cl)c1N1CCCCC1	none
CC(=O)c1cnc2nc(SCc3ccccc3C)nn2c1C	none
CCOC1OC(C(=O)N2CCN(Cc3ccc4c(c3)OCO4)CC2)=CC(C2CC2)C1CCCO (configuration not stated)	none (no result: Mtb betalactam, 3CLpro inhibitor, CCHFV vOTU inh, MazEF act)
CC=CC(=O)N(CC)c1ccccc1C	none (no result: Mtb betalactam, 3CLpro inhibitor, CCHFV vOTU inh, MazEF act)
O=C(NN=Cc1ccncc1)c1cc([N+](=O)[O-])cc([N+](=O)[O-])c1	none (no result: Mtb betalactam, 3CLpro inhibitor, CCHFV vOTU inh, MazEF act)
CC(C)(C)c1cc(C(=O)NN=Cc2ccccc2O)n(-c2ccccc2)n1	ugtP null kill 99.9 (no result: Mtb betalactam, 3CLpro inhibitor, CCHFV vOTU inh, MazEF act)
COC(=O)Cn1c2ccc(C)cc2c2nc3ccccc3nc21	none (no result: Mtb betalactam)
COc1ccc(/C=c2\s/c(=C/C(=O)c3ccc(C)cc3)[nH]c2=O)c(OC)c1	MazEF act active (no result: ugtP null kill, Sa RN4220 lethal)
CN1CCN(c2c(F)cc3c(=O)c(C(=O)O)cn4c3c2SCC4)CC1	ugtP null kill 99, Sa RN4220 lethal 99
Cc1c(NC(=S)NN=C/C=C/c2ccc([N+](=O)[O-])cc2)c(=O)n(-c2ccccc2)n1C	ugtP null kill 88.5 (no result: Mtb betalactam, 3CLpro inhibitor, CCHFV vOTU inh, MazEF act)
O=C(O)CNC(=O)CC1S/C(=N/N=C2CSC(=O)N2)NC1=O (configuration not stated)	none (no result: Mtb betalactam, 3CLpro inhibitor, CCHFV vOTU inh, MazEF act)
O=c1cc(-c2ccccc2Cl)oc2ccc([N+](=O)[O-])c(O)c12	ugtP null kill 100, Sa RN4220 lethal 99
